Our source for the binding signal values is paper PMC8384837, “Expanding the binding specificity for RNA recognition by a PUF domain”.

Assay in all cases: yeast three-hybrid, YBZ-1, SC-Leu-His + 0.5 mM 3-AT, 4 days
Common to all, as to conditions: tags: N-Gal4 AD-HA kept; label: inside an RPR1-promoter hybrid RNA with tandem MS2 sites; ssRNA

In one experiment the target is PUM1 PUF domain R1-KNR (Homo sapiens, UniProt Q14671 828-1176, S863K;R864N;Q867R). The method in brief: (§1)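 Repeat regions from input (SC-Leu) and selection (SC-Leu-His + 0.5 mM 3-AT) plates were PCR-amplified and Illumina-sequenced after four days of growth. The cells were strain YBZ-1 with a LexA–MS2 coat fusion and a HIS3 reporter, co-expressing Pumilio-1 PUF domain libraries and matching RNA elements from a centromeric plasmid. The interaction score is the log change in variant frequency from input to selection, taken in log2 with a pseudocount of 1 for absent variants.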

Another experiment addresses PUM1 PUF domain R5-RSM (Homo sapiens, UniProt Q14671 828-1176, C1007R;R1008S;Q1011M). The method in brief: as §1
A further experiment addresses PUM1 PUF domain R3-RIR (Homo sapiens, UniProt Q14671 828-1176, C935R;R936I;Q939R). The method in brief: as §1
Another experiment addresses PUM1 PUF domain R3-MRG (Homo sapiens, UniProt Q14671 828-1176, C935M;Q939G). The method in brief:
as §1

In the next experiment the target is PUM1 PUF domain R3-GWL (Homo sapiens, UniProt Q14671 828-1176, C935G;R936W;Q939L). The method in brief:
as §1

For another experiment, the target named is PUM1 PUF domain R3-GRG (Homo sapiens, UniProt Q14671 828-1176, C935G;Q939G). The method in brief:
as §1

The target of a further experiment is PUM1 PUF domain R3-LFL (Homo sapiens, UniProt Q14671 828-1176, C935L;R936F;Q939L). The method, boiled down: as §1
Another experiment concerns the target PUM1 PUF domain R1-TFR (Homo sapiens, UniProt Q14671 828-1176, S863T;R864F;Q867R). The method, boiled down:
as §1

The target of a further experiment is PUM1 PUF domain R1-CIR (Homo sapiens, UniProt Q14671 828-1176, S863C;R864I;Q867R). The method, boiled down:
as §1

A further experiment concerns the target PUM1 PUF domain R1-KRQ (Homo sapiens, UniProt Q14671 828-1176, S863K). The method in brief: as §1
In another experiment the target is PUM1 PUF domain R8-HWK (Homo sapiens, UniProt Q14671 828-1176, N1122H;Y1123W;Q1126K). The method in brief:
as §1

The next experiment concerns the target PUM1 PUF domain R5-QIR (Homo sapiens, UniProt Q14671 828-1176, C1007Q;R1008I;Q1011R). The method, boiled down:
as §1

The next experiment concerns the target PUM1 PUF domain R5-RTL (Homo sapiens, UniProt Q14671 828-1176, C1007R;R1008T;Q1011L). The method in brief: as §1
For the next experiment, the target named is PUM1 PUF domain R5-KSK (Homo sapiens, UniProt Q14671 828-1176, C1007K;R1008S;Q1011K). The method in brief: as §1

Sequence of PUM1 PUF domain R3-RIR (Q14671 828-1176 C935R/R936I/Q939R): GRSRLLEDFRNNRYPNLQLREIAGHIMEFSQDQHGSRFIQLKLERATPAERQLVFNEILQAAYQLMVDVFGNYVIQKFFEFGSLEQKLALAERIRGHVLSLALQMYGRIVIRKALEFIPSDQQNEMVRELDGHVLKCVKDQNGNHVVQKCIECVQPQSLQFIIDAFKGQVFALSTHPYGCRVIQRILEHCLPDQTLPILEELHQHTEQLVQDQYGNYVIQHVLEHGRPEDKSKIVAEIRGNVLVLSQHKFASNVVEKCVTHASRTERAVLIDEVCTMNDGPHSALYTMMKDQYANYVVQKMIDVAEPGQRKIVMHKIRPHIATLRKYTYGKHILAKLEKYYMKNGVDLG
Sequence of PUM1 PUF domain R8-HWK (Q14671 828-1176 N1122H/Y1123W/Q1126K): as the sequence (Q14671 828-1176 C935R/R936I/Q939R) above, with R108C, I109R, R112Q, N295H, Y296W, Q299K counted along it
Sequence of PUM1 PUF domain R5-RTL (Q14671 828-1176 C1007R/R1008T/Q1011L): as the sequence (Q14671 828-1176 C935R/R936I/Q939R) above, with R108C, I109R, R112Q, C180R, R181T, Q184L counted along it
Sequence of PUM1 PUF domain R1-CIR (Q14671 828-1176 S863C/R864I/Q867R): as the sequence (Q14671 828-1176 C935R/R936I/Q939R) above, with S36C, R37I, Q40R, R108C, I109R, R112Q counted along it
Sequence of PUM1 PUF domain R1-KRQ (Q14671 828-1176 S863K): as the sequence (Q14671 828-1176 C935R/R936I/Q939R) above, with S36K, R108C, I109R, R112Q counted along it
Sequence of PUM1 PUF domain R5-QIR (Q14671 828-1176 C1007Q/R1008I/Q1011R): as the sequence (Q14671 828-1176 C935R/R936I/Q939R) above, with R108C, I109R, R112Q, C180Q, R181I, Q184R counted along it
Sequence of PUM1 PUF domain R1-TFR (Q14671 828-1176 S863T/R864F/Q867R): as the sequence (Q14671 828-1176 C935R/R936I/Q939R) above, with S36T, R37F, Q40R, R108C, I109R, R112Q counted along it

As for “GGCUAGAACUAGUGGAUCCCCCGGCGCCCGGCGGCUCGAGCCCGGGUAAGUGUAAAUGGUCUGCAUGCCGCCGGGCGCCAUGCCUGCAGGUCGACUCUAGAAAACAUG”, in the experiment with PUM1 PUF domain R1-KNR, the binding signal was 3.86 log2 enrichment (interaction score).
For the sequence “GGCUAGAACUAGUGGAUCCCCCGGCGCCCGGCGGCUCGAGCCCGGGUAAGUGUGAAUAGUCUGCAUGCCGCCGGGCGCCAUGCCUGCAGGUCGACUCUAGAAAACAUG”, in the experiment with PUM1 PUF domain R5-RSM, the binding signal was 0.3 log2 enrichment (interaction score).
Consider “GGCUAGAACUAGUGGAUCCCCCGGCGCCCGGCGGCUCGAGCCCGGGUAAGUGUAAUUAGUCUGCAUGCCGCCGGGCGCCAUGCCUGCAGGUCGACUCUAGAAAACAUG”, for which the binding signal with PUM1 PUF domain R3-RIR is 4.33 log2 enrichment (interaction score); in the experiment with PUM1 PUF domain R3-MRG it was 2.8 log2 enrichment (interaction score); with PUM1 PUF domain R3-GWL, 3.82 log2 enrichment (interaction score).
For “GGCUAGAACUAGUGGAUCCCCCGGCGCCCGGCGGCUCGAGCCCGGGUAAGUGUAAGUAGUCUGCAUGCCGCCGGGCGCCAUGCCUGCAGGUCGACUCUAGAAAACAUG”, the binding signal is 5.02 log2 enrichment (interaction score) in the experiment with PUM1 PUF domain R3-RIR; 0.98 log2 enrichment (interaction score) with PUM1 PUF domain R3-GRG; 4.75 log2 enrichment (interaction score) with PUM1 PUF domain R3-LFL; 5.6 log2 enrichment (interaction score) in the experiment with PUM1 PUF domain R3-MRG; 1.08 log2 enrichment (interaction score) in the experiment with PUM1 PUF domain R3-GWL.
Turning to “GGCUAGAACUAGUGGAUCCCCCGGCGCCCGGCGGCUCGAGCCCGGGUAAGUGUAAAUCGUCUGCAUGCCGCCGGGCGCCAUGCCUGCAGGUCGACUCUAGAAAACAUG”, the binding signal with PUM1 PUF domain R1-TFR is 6.07 log2 enrichment (interaction score); with PUM1 PUF domain R1-CIR it was 4.43 log2 enrichment (interaction score); in the experiment with PUM1 PUF domain R1-KRQ, 5.97 log2 enrichment (interaction score).
Consider “GGCUAGAACUAGUGGAUCCCCCGGCGCCCGGCGGCUCGAGCCCGGGUAAGGGUAAAUAGUCUGCAUGCCGCCGGGCGCCAUGCCUGCAGGUCGACUCUAGAAAACAUG”, for which the binding signal with PUM1 PUF domain R8-HWK was 2.46 log2 enrichment (interaction score).
Consider “GGCUAGAACUAGUGGAUCCCCCGGCGCCCGGCGGCUCGAGCCCGGGUAAGUGUCAAUAGUCUGCAUGCCGCCGGGCGCCAUGCCUGCAGGUCGACUCUAGAAAACAUG”, for which the binding signal was 3.55 log2 enrichment (interaction score) with PUM1 PUF domain R5-QIR, 2.38 log2 enrichment (interaction score) with PUM1 PUF domain R5-RTL, 3.19 log2 enrichment (interaction score) with PUM1 PUF domain R5-KSK and 3.66 log2 enrichment (interaction score) with PUM1 PUF domain R5-RSM.
